According to PubChem BioAssay (Tox21):
Inconclusive results are not listed. Active and inactive are the calls of the source. Calls follow the shape of the dose curve; as a rule, active = well fitted cell-killing curve with a large enough effect in the repeat runs; inconclusive = weak or mixed curves, or effect the other way; inactive = flat fitted curve, though single readings scatter.

Test: qHTS assay to identify small molecule that activate the aryl hydrocarbon receptor (AhR) signaling pathway - cell viability counter screen (AID 743086);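 also: HepG2 liver cells carrying the AhR DRE luciferase reporter; nearly all actives have a fitted effect of over 45% in size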
Settings: HepG2-AhR-luc viability, CellTiter-Fluor, 24 h; series mostly up to 70.3 µM; viability change, negative = cytotoxic: at the top concentration
Excerpt: U.S. Tox21 Program National Center for Advancing Translational Sciences [NCATS] NIH Chemical Genomics Center [NCGC] U.S. Environmental Protection Agency [EPA] National Institutes of Environmental Health Sciences [NIEHS] National Toxicology Program [NTP] U.S. Food and Drug Administration [FDA] Tox21 Assay overview: The Aryl hydrocarbon Receptor (AhR), a member of the family of basic helix-loop-helix transcription factors, is crucial to adaptive responses to environmental changes. AhR mediates cellular responses to environmental pollutants such as aromatic hydrocarbons through induction of phase I and II enzymes but also interacts with other nuclear receptor signaling pathways A cell based HepG2-AhR-luc assay (HG2L7.5c1 cell line, developed by Dr. Michael S. Denison, University of California at Davis) was used to assess the activation of AhR. HepG2 (human hepatocellular carcinoma) cells were stably transfected with an Ah receptor-responsive firefly luciferase reporter gene plasmid containing 20 dioxin responsive elements and luciferase reporter gene. Increased luciferase activity can be used to identify the compounds that induce AhR activation. The cytotoxicity of the compounds screened against the HepG2-AhR-luc cell line was tested in parallel by measuring the cell viability using CellTiter-Fluor assay in the same wells.
Tox21 Assay Protocol Summary: 4000 cells in 5 uL/well were dispensed into white wall/solid bottom 1536-well plates using a Multidrop Combi (Thermo Fisher Scientific Inc., Waltham, MA) dispenser. After the assay plates were incubated at 37C for 5 h, 23 nL of compound or DMSO vehicle was transferred to the assay plates by a pintool station (Kalypsys, San Diego, CA). The plates were incubated at 37C for 24 hr. For cell viability measurement, 1 ul/well of CellTiter-Fluor reagent (Promega, Madison, WI) was added into the assay plates using a Flying Reagent Dispenser (FRD) (Aurora Discovery, CA),and then the assay plates were incubated at 37C for 30 min. The fluorescence intensity in the plates was measured using a ViewLux plate reader (PerkinElmer, Shelton, CT), followed by the addition of 4 uL of ONE-Glo Luciferase Assay reagent (Promega) using an FRD (Aurora Discovery). After the assay plates were incubated at room temperature for 30 min, luminescence intensity was measured using a ViewLux plate reader (Perkin Elmer).
% is scaled to controls: 0 for no effect and ±100 for the full control effect.

Row | SMILES | viability change, negative = cytotoxic | Potency
1 | CCCc1nn(C)c2c(=O)[nH]c(-c3cc(S(=O)(=O)N4CCN(C)CC4)ccc3OCC)nc12 | 0.216% (inactive) | 
2 | O=Cc1cccc(Br)c1 | -1.78% [at 95 µM] (inactive) | 
3 | O=C1NC(=O)C2CC=CCC12 (stereo not given) | -4.2% (inactive) | 
4 | CCOC(=O)OC(C)OC1=C(C(=O)Nc2ccccn2)N(C)S(=O)(=O)c2ccccc21 (stereo not given) | 7.16% (inactive) | 
5 | CC1=NN(c2cccc(S(=O)(=O)O)c2)C(=O)C1 | 9.77% (inactive) | 
6 | CCN[C@H]1C[C@H](C)S(=O)(=O)c2sc(S(N)(=O)=O)cc21 | 9.53% (inactive) | 
7 | O=C(CO)[C@@H](O)[C@H](O)[C@@H](O)CO | 9.77% (inactive) | 
8 | CN1CCC(=C2c3ccccc3CCc3cccnc32)CC1 | -4.19% (inactive) | 
9 | CC(C)=CCC/C(C)=C/C#N | -4.82% [at 95 µM] (inactive) | 
10 | CCCCCCC1CCC(=O)O1 (stereo not given) | 4.04% [at 95 µM] (inactive) | 
11 | O=C(O)CNC(=O)c1ccc(CO)o1 | 7.81% (inactive) | 
12 | O=C(O)Cc1csc(-c2ccc(Cl)cc2)n1 | 17% (inactive) | 
13 | CCOc1ccc2nc(S(N)(=O)=O)sc2c1 | 1.08% (inactive) | 
14 | CCOc1ccccc1OCC | 0.409% (inactive) | 
15 | NC(N)=NCCN1CCCCCCC1 | 3.94% [at 32.5 µM] (inactive) | 
16 | C[N+]1(C)CCCC(OC(=O)C(O)(c2ccccc2)c2ccccc2)C1 (stereo not given) | -4.68% [at 32.5 µM] (inactive) | 
17 | O=C(O)CNC(=O)c1ccccc1 | 14.2% (inactive) | 
18 | CCCCc1nc(Cl)c(CO)n1Cc1ccc(-c2ccccc2-c2nn[nH]n2)cc1 | -6.74% (inactive) | 
19 | CN(C)CCCN(C)CCCN(C)C | 8.07% (inactive) | 
20 | CC[N+](C)(CC)CCOC(=O)C1c2ccccc2Oc2ccccc21 | 5.88% (inactive) | 

Row | SMILES | viability change, negative = cytotoxic | Potency
21 | O=S(=O)(O)c1cccc2ccccc12 | -18.2% (inactive) | 
22 | CC(C)C[C@@H](N)C(=O)O | 15.5% (inactive) | 
23 | Nc1ccn([C@@H]2O[C@H](CO)[C@@H](O)[C@@H]2O)c(=O)n1 | -4.5% (inactive) | 
24 | CCCCOC(=O)CCC(C)=O | -16.6% (inactive) | 
25 | O=S(=O)(O)c1cc(O)c(O)c(S(=O)(=O)O)c1 | 4.49% (inactive) | 
26 | C[C@H]1C[C@H]2[C@@H]3CCC4=CC(=O)C=C[C@]4(C)[C@H]3C(=O)C[C@]2(C)[C@@]1(O)C(=O)CO | -3.45% (inactive) | 
27 | O=C(O)CCSCCC(=O)O | 2.84% (inactive) | 
28 | C=COC(=O)C(C)(CC)CCC(C)C (stereo not given) | 10.2% (inactive) | 
29 | CN(C)C(=O)Oc1ccc[n+](C)c1 | 5.4% (inactive) | 
30 | CCCOC(=O)CC | -7.04% (inactive) | 
31 | Cc1ccc(C(=O)c2ccccc2)cc1 | -8.93% (inactive) | 
32 | CNCCO | -13.8% (inactive) | 
33 | CN1CCN(c2cc3c(nn2)Oc2ccccc2N3C)CC1 | -1.46% (inactive) | 
34 | c1ccc(Cc2ccccc2)cc1 | 13.4% (inactive) | 
35 | C=CCCCCCCCCC(=O)OCC | -7.39% (inactive) | 
36 | COCCOC[C@H](CC1(C(=O)NC2CCC(C(=O)O)CC2)CCCC1)C(=O)Oc1ccc2c(c1)CCC2 (stereo not given in full) | -15.2% (inactive) | 
37 | Nc1c2c(nc3c1CCC3)CCCC2 | -2.04% (inactive) | 
38 | CCCCCCCC1CCCC1=O (stereo not given) | 11.5% (inactive) | 
39 | CCCCCCCCN1CCCC1=O | 7.15% (inactive) | 
40 | CC[C@H]1OC(=O)[C@H](C)[C@@H](O[C@H]2C[C@@](C)(OC)[C@@H](O)[C@H](C)O2)[C@H](C)[C@@H](O[C@@H]2O[C@H](C)C[C@H](N(C)C)[C@H]2O)[C@](C)(OC)C[C@@H](C)C(=O)[C@H](C)[C@@H](O)[C@]1(C)O |  | inactive
